# Source: PMC4552634, “A New Set of Chemical Starting Points with Plasmodium falciparum Transmission-Blocking Potential for Antimalarial Drug Discovery” (PLoS ONE, 2015)
# Read-outs that look alike come from different tables or passages of the source. Screen size: about 13,000 compounds; about 3,200 (25%) showed an effect of 50% or more. This is one part of the list.
# System: P. falciparum stage V gametocytes
# Set-up: BacTiter-Glo ATP luminescence viability of purified stage V gametocytes in 384-well plates, per cent inhibition versus DMSO
# Conditions: 48 h, 5 µM, inhibitor
SMILES,% Inhibition [%],% Inhibition (% Inhibition) [%]
CCCCOc1cc(CNCCCCCCNCc2cc(OCCCC)cc3ccccc23)c2ccccc2c1 [TCMDC-137824],36.59,
O=C(NCCCCN1CCC(c2ccc3ccccc3c2O)CC1)c1ccc(NC(=O)c2ccc(Cl)cc2)cc1 [TCMDC-138654],82.05,
Cc1ccc(C(=O)Nc2ccc(Cl)c(N3CCN(CCc4ccccc4)CC3)c2)cc1 [TCMDC-133536],-30.75,
Cc1ccc(F)cc1S(=O)(=O)Nc1ccc(CCN2CCC(N3CCCCC3)CC2)cc1 [TCMDC-134088],60.27,
COc1cccc(Nc2nc(Nc3cccc(C#N)c3)cc(-c3ccncc3)n2)c1 [TCMDC-133447],6.387,
CN1CCC(C(=O)Nc2cccc(-c3ccc(-c4nc5ccc(C(F)(F)F)cc5[nH]4)cc3)c2)CC1 [TCMDC-132190],21.59,
COc1ccccc1NC(=O)Nc1cccc(-c2ccc(-c3nc4cccc(C)c4[nH]3)s2)c1 [TCMDC-133200],0.164,
FC(F)(F)c1ccc2[nH]c(-c3ccc(-c4cccc(CNCCc5cccnc5)c4)s3)nc2c1.O=C(O)C(F)(F)F [TCMDC-132874],67.94,
Cn1c(=N)cc(-c2ccc(Br)cc2)c2c(=O)[nH]c(N)nc21 [TCMDC-137743],6.431,
Cc1cc(=O)c(-c2ccc(Oc3cccc(OC(F)(F)F)c3)cc2)c(C)[nH]1 [TCMDC-137266],80.76,
CCCCc1ccc(-c2ccc3[nH]c(C)c(Br)c(=O)c3c2)cc1 [TCMDC-135463],34.89,
COc1ccc(OC)c(Cc2c(C)nc3nc(N)nc(N)c3c2C)c1 [TCMDC-137651],-0.1524,
CC[C@H]1CN2CC[C@H]1C[C@@H]2[C@@H](O)c1cc(Cl)nc2ccc(OC)cc12 [TCMDC-137467],-42.11,
O=C(Nc1ccc(Cl)cc1)c1cc(Cl)ccc1NC(=O)C1(c2ccc(Cl)cc2)CCCC1 [TCMDC-136643],-21.36,
O=C(Nc1cccc(-c2cccc(CN3CCCC3)c2)c1)c1ccc(Cl)cc1 [TCMDC-132654],19.28,
COc1ccc(C2CC(c3ccccc3)=NN2C(=O)c2ccc(Br)o2)cc1 (stereo not shown) [TCMDC-123705],-10.79,
Clc1nc2ccccn2c1C=Cc1ccc2ccccc2n1 [TCMDC-125327],-7.636,
COc1ccc(NC(=O)CCNc2ccnc(NCCc3ccc(F)cc3)n2)cc1 [TCMDC-134823],38.74,
Cc1cccc(CNc2nc(C)cc(N[C@@H](Cc3ccccc3)C(=O)NC3CCCC3)n2)c1 [TCMDC-134886],14.7,
COc1ccc(C2C(C(=O)Nc3ccc(C)c(F)c3)c3cc(OC)c(OC)cc3C(=O)N2C)cc1 (stereo not shown) [TCMDC-123594],-36.5,
CC1CN(CC(O)Cn2c3ccc(Br)cc3c3cc(Br)ccc32)CC(C)O1 (stereo not shown) [TCMDC-124072],94.88,
CC(=O)c1cccc(NC(=O)N2CCCN(CCCCCNC(=O)/C=C/c3ccc(Cl)c(Cl)c3)CC2)c1 [TCMDC-135752],-19.76,
CCc1c[nH]c2c(N3CCCCS3(=O)=O)cc(C(=O)N[C@@H](Cc3ccccc3)[C@H](O)CNCc3cccc(OC)c3)cc12 [TCMDC-134127],-6.303,
Cc1ccc(Oc2ncccc2C(=O)Nc2cccc3cccnc23)c(C)c1 [TCMDC-125499],-13.13,
Oc1ccc(Nc2ccnc3cc(Cl)ccc23)cc1 [TCMDC-125528],-45.78,
Cc1cc(N[C@@H](CC(C)C)C(=O)NCCc2ccccc2)nc(NCc2ccccc2C)n1 [TCMDC-134911],-9.933,

SMILES,% Inhibition [%],% Inhibition (% Inhibition) [%]
O=C(Nc1ccc(C(=O)Nc2cccc(C3=NCCN3)c2)cc1)Nc1ccc(C2=NCCN2)cc1 [TCMDC-137196],-21.25,
Cc1ccc(Nc2ccnc3cc(-c4nccs4)ccc23)cc1C(O)c1ccccc1 (stereo not drawn) [TCMDC-138338],-2.553,
CN(N=Cc1ccccc1)C(N)=NCCCC#Cc1cccc(CN2CCCC2)c1 [TCMDC-136886],99.7,
Cc1cnc(-c2ccc(NC(=O)N3CCc4cc5nccc(N6CCN7CCC[C@H]7C6)c5cc43)c3ccccc23)o1 [TCMDC-140052],-7.754,
O=C(Nc1ccc(F)c(F)c1)c1ccc(CN2CCCN(Cc3cccc(F)c3)CC2)cc1 [TCMDC-136389],9.307,
CCn1c(Sc2ccc([N+](=O)[O-])c(C#N)c2)nnc1-c1cccc(Cl)c1 [TCMDC-135234],107.6,
O=C(O)C(F)(F)F.O=C1CCCN1CCCNCc1ccc(-c2cccc(-c3nc4ccccc4[nH]3)c2)cc1 [TCMDC-132549],-11.63,
O=C(NC1CCCCC1)N(Cc1cccc(-c2ccc(CNCc3ccc4c(c3)OCO4)cc2)c1)C1CCN(Cc2ccccc2)CC1 [TCMDC-140632],106.9,
Cc1cccc(C(=O)Nc2ccnc(N3CCC(N(C)Cc4ccc(C#N)cc4)CC3)c2)c1 [TCMDC-134977],5.364,
CN(C)CCCOc1ccc(CCCCc2ccc(Cl)cc2C(=O)c2ccccc2)cc1 [TCMDC-131856],31.42,
N#Cc1ccc2c(c1)CN(CC[C@H]1CC[C@H](NC(=O)/C=C/c3c[nH]c4ccccc34)CC1)CC2 [TCMDC-139133],,11.83
Cc1ccc(C(=O)Nc2cccc(CN3CCCN(Cc4ccc(O)cc4)CC3)c2)s1 [TCMDC-141858],30.58,
Cc1ccc2[nH]c(-c3ccc(C(=O)NC4CCN(Cc5ccccc5)CC4)cc3)nc2c1C [TCMDC-140449],4.358,
COc1cc(C=CC(=O)N2CCC(CN3CCC(c4c[nH]c5ccccc45)CC3)CC2)cc(OC)c1 [TCMDC-139945],-6.368,
N#Cc1cccc(NC(=O)Nc2ccc3c(c2)CCN(C2CCC2)CC3)c1 [TCMDC-136005],22.54,
COC(=O)c1cc(OC2CCOC2=O)cc2c1OC(C)(C)O2 (stereo not drawn) [TCMDC-131234],42.88,
Cc1ccccc1CNc1nccc(NCCC(=O)Nc2ccccc2)n1 [TCMDC-134913],50.88,
Oc1ccc2ccccc2c1C=NNc1nc(Nc2ccccc2)nc(N2CCOCC2)n1 [TCMDC-123839],-12.77,
Cn1nc(-c2ccc(CN[C@@H]3CCc4ccc(O)cc43)cc2)c2cnc(NCCCN3CCCC3)nc21 [TCMDC-135037],45.21,
COc1ccc(-c2ccnc(-c3cccc(-c4ccccn4)n3)c2)cc1 [TCMDC-125008],155.4,
O=S(=O)(NCCN1CCCC1)c1cccc(-c2ccc(CNC3Cc4ccccc4C3)cc2)c1 [TCMDC-132241],96.68,
Oc1[nH]c2ccccc2c1N=NC(=S)N1CCOCC1 [TCMDC-124263],29.38,
CCNc1cc(C(=O)N[C@@H](Cc2ccccc2)[C@H](O)CNC(C)(C)Cc2cccc(OC)c2)cc(N2CCCC2=O)c1 [TCMDC-134574],1.402,
O=c1[nH]c2c(c(O)c1[N+](=O)[O-])CCC2 [TCMDC-131385],-1.405,
COc1cc(F)c2ncc(Cl)c([C@@H](O)CN3CCC(NCc4cc5c(cn4)OCCO5)CC3)c2c1 [TCMDC-135475],41.87,
Nc1nc2c(ncn2OC[C@H](CO)OCP(=O)(O)O)c(=O)[nH]1 [TCMDC-131639],4.722,
